About 2,000 (36%) of roughly 5,500 compounds were called active. About 18% were inconclusive and are not listed. No stated cut-off is given here; in the data, active means normalized growth mostly below about 0.91 (no sharp cut-off); inconclusive means no clear call, values can overlap the other calls; inactive means mostly above about 0.92. This is one part of the list.
Test: chemical genetic growth profiling, strain panel (AID 1159580);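 further: tested at 20 µM; growth read once vehicle control cultures reached saturation at 30 °C; 1 = growth at the plate median or of vehicle wells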
Conditions: S. cerevisiae deletion strains, growth OD

Measured: normalized growth

COc1ccc(/C=C/C(=O)c2cc(O)ccc2O)cc1
active: locus YAL021C, strain ccr4, stronger effect = lower value 0.81 | locus YAL026C, strain drs2, stronger effect = lower value 0.224 | locus YAL030W, strain snc1, stronger effect = lower value 0.31 | locus YBL061C, strain skt5, stronger effect = lower value 0.38 | locus YBR009C, strain hhf1, stronger effect = lower value 0.15 | locus YBR023C, strain chs3, stronger effect = lower value 0.314 | locus YBR171W, strain sec66, stronger effect = lower value 0.521 | locus YBR231C, strain swc5, stronger effect = lower value 0.324 | locus YBR279W, strain paf1, stronger effect = lower value 0.242 | locus YCL011C, strain gbp2, stronger effect = lower value 0.15 | locus YCL016C, strain dcc1, stronger effect = lower value 0.227 | locus YCL061C, strain MRC1, stronger effect = lower value 0.167 | locus YCL069W, strain vba3, stronger effect = lower value 0.13 | locus YCR088W, strain abp1, stronger effect = lower value 0.263 | locus YDL005C, strain med2, stronger effect = lower value 0.424 | locus YDL040C, strain nat1, stronger effect = lower value 0.646 | locus YDR001C, strain nth1, stronger effect = lower value 0.344 | locus YDR069C, strain doa4, stronger effect = lower value 0.844 | locus YDR137W, strain rgp1, stronger effect = lower value 0.285 | locus YDR159W, strain sac3, stronger effect = lower value 0.268 | locus YDR195W, strain ref2 0.482 | locus YDR297W, strain sur2, stronger effect = lower value 0.362 | locus YDR334W, strain swr1, stronger effect = lower value 0.172 | locus YDR335W, strain msn5, stronger effect = lower value 0.238 | locus YDR392W, strain spt3, stronger effect = lower value 0.0876 | locus YEL003W, strain gim4, stronger effect = lower value 0.133 | locus YEL037C, strain rad23, stronger effect = lower value 0.617 | locus YEL061C, strain CIN8 (second series), stronger effect = lower value 0.0921 | locus YER015W, strain faa2, stronger effect = lower value 0.429 | locus YER016W, strain bim1, stronger effect = lower value 0.426 | locus YER111C, strain swi4, stronger effect = lower value 0.0945 | locus YER155C, strain BEM2 (second series), stronger effect = lower value 0.106 | locus YFR010W, strain ubp6, stronger effect = lower value 0.685 | locus YGL167C, strain pmr1, stronger effect = lower value 0.894 | locus YGL173C, strain kem1, stronger effect = lower value 0.516 | locus YGL227W, strain vid30, stronger effect = lower value 0.103 | locus YGL240W, strain doc1, stronger effect = lower value 0.48 | locus YGL253W, strain hxk2, stronger effect = lower value 0.172 | locus YHR013C, strain ard1, stronger effect = lower value 0.421 | locus YHR027C, strain rpn1, stronger effect = lower value 0.661 | locus YHR030C, strain SLT2, stronger effect = lower value 0.432 | locus YHR079C, strain IRE1, stronger effect = lower value 0.456 | locus YHR142W, strain chs7, stronger effect = lower value 0.101 | locus YJL092W, strain hpr5, stronger effect = lower value 0.272 | locus YJL095W, strain BCK1 (second series), stronger effect = lower value 0.0826 | locus YJL095W, strain BCK1, stronger effect = lower value 0.427 | locus YJL115W, strain asf1, stronger effect = lower value 0.416 | locus YJL129C, strain trk1, stronger effect = lower value 0.373 | locus YJL154C, strain vps35, stronger effect = lower value 0.613 | locus YJL164C, strain tpk1, stronger effect = lower value 0.152 | locus YJL166W, strain qcr8, stronger effect = lower value 0.141 | locus YJL187C, strain SWE1, stronger effect = lower value 0.269 | locus YJR066W, strain TOR1, stronger effect = lower value 0.465 | locus YKL160W, strain elf1, stronger effect = lower value 0.136 | locus YKR026C, strain gcn3, stronger effect = lower value 0.449 | locus YKR091W, strain srl3, stronger effect = lower value 0.593 | locus YLL001W, strain dnm1, stronger effect = lower value 0.338 | locus YLL026W, stronger effect = lower value 0.226 | locus YLL041C, strain sdh2, stronger effect = lower value 0.379 | locus YLR027C, strain aat2, stronger effect = lower value 0.267 | locus YLR113W, strain HOG1, stronger effect = lower value 0.396 | locus YLR221C, strain rsa3, stronger effect = lower value 0.113 | locus YLR258W, strain gsy2, stronger effect = lower value 0.333 | locus YLR262C, strain YPT6 (second series), stronger effect = lower value 0.289 | locus YLR320W, strain mms22, stronger effect = lower value 0.123 | locus YLR342W, strain FKS1, stronger effect = lower value 0.248 | locus YLR357W, strain rsc2, stronger effect = lower value 0.717 | locus YLR370C, strain arc18, stronger effect = lower value 0.72 | locus YLR384C, strain iki3, stronger effect = lower value 0.605 | locus YML120C, strain ndi1, stronger effect = lower value 0.221 | locus YMR058W, strain fet3, stronger effect = lower value 0.152 | locus YMR125W, strain sto1, stronger effect = lower value 0.156 | locus YMR129W, stronger effect = lower value 0.546 | locus YMR205C, strain PFK2, stronger effect = lower value 0.178 | locus YMR231W, strain pep5, stronger effect = lower value 0.522 | locus YNL071W, strain lat1, stronger effect = lower value 0.0772 | locus YNL183C, strain NPR1, stronger effect = lower value 0.475 | locus YNL209W, strain ssb2, stronger effect = lower value 0.606 | locus YNL248C, strain rpa49, stronger effect = lower value 0.319 | locus YNL322C, strain KRE1 (second series), stronger effect = lower value 0.462 | locus YNR049C, strain mso1, stronger effect = lower value 0.594 | locus YOR001W, strain rrp6, stronger effect = lower value 0.349 | locus YOR070C, strain gyp1, stronger effect = lower value 0.309 | locus YOR080W, strain dia2, stronger effect = lower value 0.71 | locus YOR083W, strain WHI5, stronger effect = lower value 0.38 | locus YOR106W, strain vam3, stronger effect = lower value 0.391 | locus YOR231W, strain MKK1, stronger effect = lower value 0.464 | locus YOR265W, strain rbl2, stronger effect = lower value 0.425 | locus YOR270C, strain vph1, stronger effect = lower value 0.191 | locus YOR290C, strain snf2, stronger effect = lower value 0.145 | locus YPL051W, strain arl3, stronger effect = lower value 0.29 | locus YPL078C, strain atp4, stronger effect = lower value 0.166 | locus YPL106C, strain sse1, stronger effect = lower value 0.483 | locus YPL240C, strain hsp82, stronger effect = lower value 0.275 | locus YPL256C, strain CLN2, stronger effect = lower value 0.551

From PubChem BioAssay AID1159580 (chemical genetic matrix, 2015)
